Compound activity deposited in PubChem BioAssay by National Center for Advancing Translational Sciences (NCATS).
In the library only some 8.1% were active in any assay of this set; here they are far more common.
SW480 rereplic: DNA re-replication induction in SW480 cells | 340,000 tested, 1.8% active | AID 624297 | Potency, µM (top dose mostly 46.1 µM), for inactives: at the highest dose re-replication activation, usual class: activators | SW480 DNA re-replication, Hoechst DNA content imaging, 48 h; note: % of control where 0% means no effect; nearly all actives have a fitted effect of over 55% in size
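First, 250 cells per well were seeded. Next, compound or vehicle (23 nL) was pinned in, plates sat 48 hr at 37 C. Finally Hoechst was added for 40 min before fluorescence scanning.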
ELG1 repair inh: inhibitors of ELG1-dependent DNA repair in HEK293T cells. HEK293T ELG1-luciferase reporter, luminescence, 16 h; DNA damage induced by 5-fluorouridine. Potency, µM (series often up to 46.1 µM), for inactives: at the top dose activity change, negative = inhibition, hits mostly inhibitors. 330,000 tested, 2.3% active; note: % is set by controls: 0 for no effect and ±100 for the full control effect; nearly all actives have a fitted effect of over 55% in size
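Reporter activity after DNA damage by 5-fluorouridine is monitored. Compound-treated cells incubate 16 hr at 37 °C, then ONE-Glo is added for 30 min before luminescence reading.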
KB-3-1 tox: KB-3-1 parental cell cytotoxicity; KB-3-1 viability, CellTiter-Glo ATP luminescence, 72 h; Potency, µM (series often up to 46.1 µM), usual class: cytotoxic; 400,000 tested, 1.4% active; note: % is set by controls: 0 for no effect and ±100 for the full control effect; nearly all actives have a fitted effect of over 60% in size
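KB-3-1 parental drug-naive adenocarcinoma cells in DMEM/10% FBS, incubated 72 h at 37 C with pin-transferred compounds across a concentration series. Viability by CellTiter-Glo luminescence; concentration-response curves fitted after normalization.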
KB-V1 cytotox: kills drug-selected multidrug resistant KB-V1 cells; KB-V1 MDR cells viability, CellTiter-Glo, 72 h; Potency, µM (top dose mostly 46.1 µM), usual class: cytotoxic; 400,000 tested, 3.4% active; AID 1347076; note: % is set by controls: 0 for no effect and ±100 for the full control effect; nearly all actives have a fitted effect of over 60% in size
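Potencies derive from concentration-effect curves fitted to normalized luminescence (CellTiter-Glo) of KB-V1 cells treated for 72 h at 37 degrees C in phenol-red-free DMEM containing 10% FBS.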
MCF10A rereplic: DNA re-replication induction in MCF 10a cells; 350,000 tested, 2.9% active; AID 624296; MCF 10A DNA re-replication, Hoechst nuclear intensity, 48 h; Potency, µM (highest dose often 46.1 µM), without a hit: at the highest dose activity, positive = re-replication, actives largely listed as activators; note: % of control where 0% means no effect; nearly all actives have a fitted effect of over 50% in size
* hit, by the source's call; [ ] = remark or other dose. Calls come from the whole dose curve; as a rule, active = well fitted curve in the direction sought with a large enough effect; inconclusive = small, poorly fitted or top-dose-only effect, or another doubt; inactive = no such curve, though single readings can be large; an effect the other way counts as inactive or inconclusive. Potency is the fitted concentration of half-maximal effect.

O=c1c2ccccc2nc(/C=C/c2ccc(O)cc2)n1CCc1ccccc1 was read as SW480 rereplic inconclusive, ELG1 repair inh 23.1µM*, KB-3-1 tox inactive, KB-V1 cytotox 14.6µM* and MCF10A rereplic 23.1µM*.
CC(OC(=O)CNC(=O)C12CC3CC(CC(C3)C1)C2)C(=O)Nc1ncc(Cl)cc1Cl (stereo not given) was read as SW480 rereplic -0.9%, ELG1 repair inh 2.6%, KB-3-1 tox inactive, KB-V1 cytotox inactive and MCF10A rereplic -0.6%.
`O=C(Nc1ccc(Oc2ccc(NC(=O)Nc3ccc([N+](=O)[O-])cc3)cc2)cc1)Nc1ccc([N+](=O)[O-])cc1` gave SW480 rereplic 8.2%, ELG1 repair inh -15.1%, KB-3-1 tox 18.4µM*, KB-V1 cytotox inconclusive and MCF10A rereplic -1.5%.
Screening Cc1ccc(NC(=O)C(=Cc2ccc(C(=O)O)cc2)C(=O)Nc2ccc(C)cc2C)c(C)c1 returned SW480 rereplic 18.4µM*, ELG1 repair inh 16.4µM*, KB-3-1 tox inconclusive, KB-V1 cytotox inconclusive and MCF10A rereplic 2.59µM*.
For O=C(NCC(c1ccco1)N1CCN(c2ccccc2F)CC1)c1ccc2c(c1)OCO2 (stereo not given) the results were SW480 rereplic 69.9%, ELG1 repair inh 13µM*, KB-3-1 tox inconclusive, KB-V1 cytotox inconclusive and MCF10A rereplic 5.5%.
For O=C(c1ccco1)N1CCN(C2CN(C3CCCC3)S(=O)(=O)C2)CC1 (stereo not given) the results were KB-3-1 tox inactive and KB-V1 cytotox inactive.
For CC(O)CNc1nc2ccccc2n1-c1ncnc2sc3c(c12)CCC3 (stereo not given) the results were SW480 rereplic -0.4%, ELG1 repair inh inconclusive, KB-3-1 tox inconclusive, KB-V1 cytotox 13µM* and MCF10A rereplic 20.5%.
For COc1ccccc1NC(=O)C(=O)NCC(c1ccc2c(c1)OCO2)N1CCOCC1 (stereo not given) the results were KB-3-1 tox inactive and KB-V1 cytotox inactive.
`CN(C(=O)c1cccnc1)c1nnc(-c2cccnc2)s1` gave SW480 rereplic -2.9%, ELG1 repair inh 19.4%, KB-3-1 tox inactive, KB-V1 cytotox inactive and MCF10A rereplic 9.6%.
`COc1cc(C2c3c(-c4ccccc4O)n[nH]c3C(=O)N2CCO)ccc1OCc1ccccc1` (stereo not given) gave KB-3-1 tox inactive and KB-V1 cytotox inactive.
For COc1cc(-c2cc(=O)c3c(C)cc(O)cc3o2)cc(OC)c1OC the results were SW480 rereplic -1.2%, KB-3-1 tox inconclusive, KB-V1 cytotox 2.59µM* and MCF10A rereplic 1.6%.
Screening CCn1c(SCC(=O)N2c3ccccc3CCc3ccccc32)nc2c1c(=O)n(C)c(=O)n2C returned SW480 rereplic 5.0%, KB-3-1 tox inactive, KB-V1 cytotox 2.06µM* and MCF10A rereplic 21.3%.
`COc1ccc(C2=NOC(C(=O)NCc3ccccn3)C2)cc1OC` (stereo not given) gave SW480 rereplic 17.0%, ELG1 repair inh 12.5%, KB-3-1 tox inactive, KB-V1 cytotox inactive and MCF10A rereplic 6.0%.
For CN(C)c1ncc(S(=O)(=O)c2ccccc2)c(N)n1 the results were SW480 rereplic 0.9%, ELG1 repair inh -3.4%, KB-3-1 tox inactive, KB-V1 cytotox inactive and MCF10A rereplic 1.4%.
`Cc1cc(C(=O)CSc2nnc(Nc3ccccc3F)s2)c(C)n1CC1CCCO1` (stereo not given) gave SW480 rereplic 17.4%, ELG1 repair inh inconclusive, KB-3-1 tox inactive, KB-V1 cytotox inactive and MCF10A rereplic inconclusive.
COc1ccc(C(=O)N2CCN(C(=O)c3cc(OC)c(OC)c(OC)c3)CC2)cc1 was read as SW480 rereplic -6.0%, ELG1 repair inh -2.8%, KB-3-1 tox inactive, KB-V1 cytotox inactive and MCF10A rereplic 8.0%.
For Cc1nn(CC(=O)N2CC(=O)Nc3ccccc32)c(C)c1[N+](=O)[O-] the results were SW480 rereplic -6.1%, ELG1 repair inh -4.1%, KB-3-1 tox inactive, KB-V1 cytotox inactive and MCF10A rereplic -9.0%.
Screening COC(=O)c1c(-c2ccncc2)csc1NC(=O)c1ccoc1C returned SW480 rereplic 0.2%, ELG1 repair inh inconclusive, KB-3-1 tox inconclusive, KB-V1 cytotox 6.51µM* and MCF10A rereplic inconclusive.
